Assay results: PubChem BioAssay (Tox21)
Results filed as inconclusive are left out. A number with no mark means an inactive call. The call rests on the fitted dose curve.

assay: p53 small molecule agonists, cell-based qHTS assay with human liver microsomes: qHTS cell viability counter screen (AID 1963579); conditions: p53RE-bla HCT-116 viability, ATP luminescence, 16 h, HLM; series mostly up to 66 µM; activity change, negative = cytotoxicity: at the top concentration
Procedure, shortened: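 Luminescent CellTiter-Glo read-out, 30 min at room temperature, gauged cytotoxicity in p53RE-bla cells exposed 16 h at 37 C to DMSO-dissolved compounds with metabolic activation by human liver microsomes and NADPH, each 0.5 mg/mL final.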
Further: nearly all actives have a fitted effect of over 45% in size.
On the % scale 0 is the no-effect control and ±100 the full control effect.

Structure (SMILES)	activity change, negative = cytotoxicity
CC1CCC(CO)CC1 (stereo not given)	-1.09%
Cc1c[nH]c(=S)[nH]c1=O	-15.4%
CC(=O)OC1C2(C)CCC(C2)C1(C)C (stereo not given)	-3.11%
COP(=O)(OC)OC(c1ccc(Cl)cc1)P(=O)(OC)OC (stereo not given)	-3.51% [at 30.3 µM]
CCC(Cl)CC(Cl)C(Cl)C(Cl)C(Cl)C(C)Cl (stereo not given)	-1.84% [at 13.5 µM]
O=C(O)c1ccc(S(=O)(=O)O)cc1C(=O)O	1.55%
CCCOC(=O)CCCCC(=O)OCCC	21.1%
CCCCCCC[N+](CC)(CC)CCCCc1ccc(Cl)cc1	9.76% [at 30.3 µM]
O=C1CCCCCCCCCCCC(=O)OCCO1	10.3%
CCCCCCCCCCl	-0.887%
CC(C)CCCCCCOC(=O)C1CCCCC1C(=O)OCCCCCCC(C)C (stereo not given)	18.8%
O=S(=O)(O)c1cc(O)c2ccc(Nc3ccccc3)cc2c1	8.54%
SC1CCCC1	-11.7%
N#CCCN(CCO)CCO	-1.46%
CC(C)O.CC(C)O.CCOC(=O)/C=C(\C)O.CCOC(=O)/C=C(\C)O.[Ti]	0.0491%
Cn1cc(C(=O)[C@@H]2CCc3nc[nH]c3C2)c2ccccc21	0.957% [at 30.3 µM]
CC1=C(O)C(=O)CO1	-0.621%
Cc1ccc2ccc3cccc4ccc1c2c34	-10.8%
O=C(OCC(COC(=O)c1cccnc1)(COC(=O)c1cccnc1)COC(=O)c1cccnc1)c1cccnc1	-0.692% [at 30.3 µM]
NC(=O)N(O)[C@@H]1COc2cc(OCc3ccccc3)ccc21	1.15%

Structure (SMILES)	activity change, negative = cytotoxicity
CN1C(CSCC(F)(F)F)Nc2cc(Cl)c(S(N)(=O)=O)cc2S1(=O)=O (stereo not given)	-2.9% [at 30.3 µM]
Nc1ccc2cc(S(=O)(=O)O)cc(O)c2c1N=Nc1ccccc1C(F)(F)F	-2.32%
CC[C@H](C)C(=O)O[C@H]1C[C@H](O)C=C2C=C[C@H](C)[C@H](CC[C@@H](O)C[C@@H](O)CC(=O)O)[C@H]21	23.6%
CCCCOCCOCCOCc1cc2c(cc1CCC)OCO2	0.207% [at 30.3 µM]
CCCC(=O)O[C@]1(C(=O)COC(=O)CC)CC[C@H]2[C@@H]3CCC4=CC(=O)CC[C@]4(C)[C@H]3[C@@H](O)C[C@@]21C	0.226% [at 13.5 µM]
CCN1C=CN(C)C1C (stereo not given)	-4.44%
CC1CCC(=O)C1=O (stereo not given)	-2.35%
COc1ccc(CCN(C)CCCN2CCc3cc(OC)c(OC)cc3CC2=O)cc1OC	-3.7% [at 30.3 µM]
CSc1ccc(C=O)cc1	0.565%
OCCC1CCCCN1 (stereo not given)	0.585%
C=C(C)C(=O)OCCOc1ccccc1	-10.1%
OCCCCCCCCCCCCBr	-10.9%
C/C=C/C=N/NC(=O)c1ccncc1	13.3% [at 30.3 µM]
COc1ccc2cc1Oc1ccc(cc1)C[C@H]1c3c(cc4c(c3Oc3cc5c(cc3OC)CCN(C)[C@@H]5C2)OCO4)CCN1C	35.1% [at 30.3 µM]
Cc1cc(O)c2c(O)c3c(O)cccc3cc2c1	1.71% [at 30.3 µM]
Cc1ncc([N+](=O)[O-])n1CC(O)CCl (stereo not given)	13.3% [at 30.3 µM]
Cc1c(N)cccc1N	0.968%
Oc1cccc(Nc2ccccc2)c1	1.99%
NNC(=O)OCc1ccccc1	6.14%
C[C@@H]1C[C@H]2[C@@H]3C[C@H](F)C4=CC(=O)C=C[C@]4(C)[C@@]3(F)[C@@H](O)C[C@]2(C)[C@@]1(O)C(=O)CO	9.3% [at 30.3 µM]

assay: p53 small molecule agonists, cell-based qHTS assay with rat liver microsomes: qHTS cell viability counter screen (AID 1963580); conditions: p53RE-bla HCT-116 + rat microsomes, ATP viability, 16 h; series mostly up to 66 µM; activity change, negative = cytotoxicity: at the top concentration
Procedure, shortened: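 Counter screen for cytotoxicity under metabolic activation: rat liver microsomes and NADPH, 0.5 mg/mL final each, added with compounds to p53RE-bla HCT-116 cells; 16 h at 37 C, then ATP luminescence read.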

Structure (SMILES)	activity change, negative = cytotoxicity
CC1CCC(CO)CC1 (stereo not given)	9.22%
Cc1c[nH]c(=S)[nH]c1=O	-12.7%
CC(=O)OC1C2(C)CCC(C2)C1(C)C (stereo not given)	0.337%
COP(=O)(OC)OC(c1ccc(Cl)cc1)P(=O)(OC)OC (stereo not given)	4.89% [at 30.3 µM]
CCC(Cl)CC(Cl)C(Cl)C(Cl)C(Cl)C(C)Cl (stereo not given)	-14% [at 13.5 µM]
O=C(O)c1ccc(S(=O)(=O)O)cc1C(=O)O	3.9%
CCCOC(=O)CCCCC(=O)OCCC	2.45%
CCCCCCC[N+](CC)(CC)CCCCc1ccc(Cl)cc1	-3.74% [at 30.3 µM]
O=C1CCCCCCCCCCCC(=O)OCCO1	-14.5%
CCCCCCCCCCl	13.3%
CC(C)CCCCCCOC(=O)C1CCCCC1C(=O)OCCCCCCC(C)C (stereo not given)	-1.79%
O=S(=O)(O)c1cc(O)c2ccc(Nc3ccccc3)cc2c1	32.3%
SC1CCCC1	-5.2%
N#CCCN(CCO)CCO	-1.59%
CC(C)O.CC(C)O.CCOC(=O)/C=C(\C)O.CCOC(=O)/C=C(\C)O.[Ti]	0.786%
Cn1cc(C(=O)[C@@H]2CCc3nc[nH]c3C2)c2ccccc21	-10.9% [at 30.3 µM]
CC1=C(O)C(=O)CO1	0.0817%
Cc1ccc2ccc3cccc4ccc1c2c34	-4.44%
O=C(OCC(COC(=O)c1cccnc1)(COC(=O)c1cccnc1)COC(=O)c1cccnc1)c1cccnc1	8.71% [at 30.3 µM]
NC(=O)N(O)[C@@H]1COc2cc(OCc3ccccc3)ccc21	1.02%

Structure (SMILES)	activity change, negative = cytotoxicity
CN1C(CSCC(F)(F)F)Nc2cc(Cl)c(S(N)(=O)=O)cc2S1(=O)=O (stereo not given)	0.0886% [at 30.3 µM]
Nc1ccc2cc(S(=O)(=O)O)cc(O)c2c1N=Nc1ccccc1C(F)(F)F	0%
CC[C@H](C)C(=O)O[C@H]1C[C@H](O)C=C2C=C[C@H](C)[C@H](CC[C@@H](O)C[C@@H](O)CC(=O)O)[C@H]21	2.18%
CCCCOCCOCCOCc1cc2c(cc1CCC)OCO2	2.53% [at 30.3 µM]
CCCC(=O)O[C@]1(C(=O)COC(=O)CC)CC[C@H]2[C@@H]3CCC4=CC(=O)CC[C@]4(C)[C@H]3[C@@H](O)C[C@@]21C	1.95% [at 13.5 µM]
CCN1C=CN(C)C1C (stereo not given)	-2.34%
CC1CCC(=O)C1=O (stereo not given)	-9.95%
COc1ccc(CCN(C)CCCN2CCc3cc(OC)c(OC)cc3CC2=O)cc1OC	-4.36% [at 30.3 µM]
CSc1ccc(C=O)cc1	-0.395%
OCCC1CCCCN1 (stereo not given)	-12.6%
C=C(C)C(=O)OCCOc1ccccc1	0.263%
OCCCCCCCCCCCCBr	1.46%
C/C=C/C=N/NC(=O)c1ccncc1	21.9% [at 30.3 µM]
COc1ccc2cc1Oc1ccc(cc1)C[C@H]1c3c(cc4c(c3Oc3cc5c(cc3OC)CCN(C)[C@@H]5C2)OCO4)CCN1C	-7.34% [at 30.3 µM]
Cc1cc(O)c2c(O)c3c(O)cccc3cc2c1	0% [at 30.3 µM]
Cc1ncc([N+](=O)[O-])n1CC(O)CCl (stereo not given)	2.79% [at 30.3 µM]
Cc1c(N)cccc1N	1.03%
Oc1cccc(Nc2ccccc2)c1	-10.5%
NNC(=O)OCc1ccccc1	0.252%
C[C@@H]1C[C@H]2[C@@H]3C[C@H](F)C4=CC(=O)C=C[C@]4(C)[C@@]3(F)[C@@H](O)C[C@]2(C)[C@@]1(O)C(=O)CO	-0.893% [at 30.3 µM]
